Compound activity (PubChem)
DRD3 antagonist: D3 dopamine receptor (human) antagonism; P35462; D3R cells, DiscoveRx beta-arrestin luminescence, antagonist mode; stronger effect = lower value; max response, negative = inhibition, %; hit rate 2.5% among 360,000; AID 652054; in the data active means max response below about -50%; inconclusive means no clear call, values can overlap the other calls
Target sequence (P35462 whole entry, looked up): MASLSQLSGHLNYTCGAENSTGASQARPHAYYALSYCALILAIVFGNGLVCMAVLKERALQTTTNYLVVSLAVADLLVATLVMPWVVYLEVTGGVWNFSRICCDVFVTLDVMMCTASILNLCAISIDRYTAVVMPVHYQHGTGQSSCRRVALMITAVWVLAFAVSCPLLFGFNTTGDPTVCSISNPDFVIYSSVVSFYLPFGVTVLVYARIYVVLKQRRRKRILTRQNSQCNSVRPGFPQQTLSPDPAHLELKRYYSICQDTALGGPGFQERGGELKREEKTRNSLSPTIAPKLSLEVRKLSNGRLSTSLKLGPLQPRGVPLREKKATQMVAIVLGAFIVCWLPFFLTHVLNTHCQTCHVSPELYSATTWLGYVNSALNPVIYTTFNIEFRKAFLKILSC
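Cells expressing the human receptor were seeded at 1500 cells/well, incubated overnight at 37 degrees C in 5% CO2, then exposed to library compounds with dopamine controls for 90 minutes at 37 degrees C before luminescent detection.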
D1 agonist: activates the human D1 dopamine receptor | P21728 | HEK293 T-REx D1 cells, calcium flux, agonist mode | activation, % at 2 µM | hit rate 1% among 360,000 | AID 504660; in the data active means activation above about 30%
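Inducible HEK293 T-REx D1 cells, force-coupled to calcium signalling, were plated at 4000 cells/well with tetracycline and held overnight at 30 C. After no-wash calcium dye loading, compound-evoked calcium rise over 180 s flagged agonists.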
BCR signal inh: chronic active BCR signaling inhibition; Potency, µM (doses to about 46.1 µM), actives largely listed as inhibitors; hit rate 0.05% among 340,000; ABC-DLBCL IkBa-CBG/CBR reporter, luminescence ratio, 4 h; AID 493014; active means well fitted inhibition curve with a large enough effect in the signal ratio, with a control signal flat, not every such curve was filed as active; inconclusive means small, poorly fitted or top-dose-only effect, or effect the other way, or a change in a side signal; the % refers to the signal ratio
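Cell line TMD8 (human ABC DLBCL), stably expressing tet-inducible CBG68-IkBa fusion and CBR; IMDM/0.5% FBS; cpd up to 46 uM; dox induction, 4 h, 37C/5% CO2; dual luminescence; green/red ratio; MG132 control.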
D3 ag: activates the human D3 dopamine receptor | AID 652048 | hit rate 0.58% among 410,000 | P35462 | D3R DiscoveRx beta-arrestin cells, luminescence, 90 min | max activation, %; in the data active means max activation above about 30%
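Agonist-mode cell screen: cells plated at 1500/well and incubated overnight at 37 °C, then exposed to library compounds for 90 min at 37 °C. Detection reagent was added for 30–60 min at room temperature, and luminescence was read.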
D1 PAM: enhances dopamine response at the human D1 receptor. P21728. HEK293 TREx D1 cells, calcium flux, dopamine EC20 potentiation. potentiation, % at 10 µM. hit rate 0.036% among 360,000; in the data active means potentiation above about 30%
D1 antag: human D1 dopamine receptor antagonism | activity change, negative = inhibition, % at 10 µM | hit rate 3.2% among 360,000 | AID 504652 | HEK293 TREx D1 cells, calcium flux, dopamine EC80; stronger effect = lower value; in the data active means activity change below about -30%
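Inducible Hek293 Trex D1 cells (tetracycline, overnight, 30 C). Calcium dye 30–90 min RT. Antagonist mode: EC80 dopamine added after 180 s compound read.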
Large screens that a line does not name were inactive; ! = not active in a repeat. In the library only some 6% were active in any assay of this set; here they are far more common.

COc1cccc(NC(=O)Cn2cc(C(=O)C3CCCCC3)c3ccccc32)c1	none (no result: DRD3 antagonist, BCR signal inh)
O=C(Nc1ccc(N2CCN(C(=O)c3ccco3)CC2)c(Cl)c1)c1cc2ccccc2o1	BCR signal inh inconclusive, D3 ag 36
O=C(c1ccccc1)c1nn(-c2ccccc2)c(=O)cc1C(F)(F)F	none
COCCNc1nc(Oc2ccccc2)c2sccc2n1	none (no result: D1 agonist, BCR signal inh, D1 PAM, D1 antag)
CCOc1ccccc1NC(=O)CCSc1nc2n[nH]c(C)c2c(=N)n1-c1ccccc1Cl	D3 ag 30
O=c1c2c(-c3ccc(Cl)cc3)csc2ncn1/N=C/c1cccc([N+](=O)[O-])c1O	DRD3 antagonist -61
CC(NC(=O)c1ccc(=O)oc1)c1ccccc1 (stereo not given)	D1 antag -34
Oc1c(Br)cc(Cl)cc1C=Nc1ccccc1Br	DRD3 antagonist -73
CN(C)C(=O)C(CCN1CCC(O)(c2ccc(Cl)cc2)CC1)(c1ccccc1)c1ccccc1	DRD3 antagonist -81, D1 agonist 40, BCR signal inh inconclusive
CC(OC(=O)c1cc(Br)ccc1O)C(=O)NC1(C#N)CCCCC1 (stereo not given)	D1 agonist 36
COC(=O)c1ccccc1NC(=S)NC(NC(=O)c1ccccc1[N+](=O)[O-])C(Cl)(Cl)Cl (stereo not given)	DRD3 antagonist -51, BCR signal inh inconclusive
O=[N+]([O-])c1ccc(NC(=S)N2CCCC2)cc1	none
Cc1ccc(OCC(=O)Nc2ccncc2)cc1	none
Cc1nn(-c2ccc(N3CCOCC3)nn2)c(C)c1CCC(=O)Nc1ccc(F)cc1F	D3 ag 75 (no result: DRD3 antagonist, BCR signal inh)
CC(C)(C)c1ccc(CC(=O)N2CCC2(C)C(=O)NS(=O)(=O)c2ccc(Cl)cc2)cc1 (stereo not given)	DRD3 antagonist inconclusive (no result: D1 agonist, BCR signal inh, D1 PAM, D1 antag)
COC(=O)C1(C(=O)OC)C[C@H](c2cccs2)N(Cc2ccccc2OC)[C@@H]1c1ccc(F)cc1	none (no result: D1 agonist, BCR signal inh, D1 PAM, D1 antag)
O=C(NCc1ccccc1F)C(=O)NCC(c1ccc2c(c1)OCO2)N1CCOCC1 (stereo not given)	none (no result: DRD3 antagonist, BCR signal inh)
CC(C)(CN1CCN(Cc2ccccc2)CC1)NS(=O)(=O)c1ccccc1	DRD3 antagonist -51.9
COc1ccc(-c2csc(NS(=O)(=O)c3ccc([N+](=O)[O-])cc3)n2)cc1	BCR signal inh inconclusive, D1 antag -31
COC(=O)Cn1cc(/C=C/c2cc[n+](C)cc2)c2ccccc21	none
COC(=O)c1sc(N2C(=O)c3oc4cc(C)c(C)cc4c(=O)c3C2c2ccccc2F)nc1C (stereo not given)	none (no result: DRD3 antagonist, BCR signal inh)
Cc1ccc(C)c(NC(=S)NC(NC(=O)N(C)C)C(Cl)(Cl)Cl)c1 (stereo not given)	none
C=CCN1C(=O)CN=C1Nc1cccc(C)c1	none
COc1cccc(NC(=O)C2CCN(Cc3cnn(-c4ccccc4)c3-n3cccc3)CC2)c1	DRD3 antagonist -50, BCR signal inh inconclusive
Cc1nc2ccccc2n1CC(O)COc1ccccc1Cl (stereo not given)	D1 antag -46
Cc1ccc(CN(Cc2ccco2)C(=S)NCC(=O)NC2CC2)cc1	D1 antag -30.5
CCC(=O)N1CCCc2cc(S(=O)(=O)N3CCC(C(=O)NCc4ccc(F)cc4)CC3)ccc21	none (no result: DRD3 antagonist, BCR signal inh)
CCOCC(=O)NC1CCc2cc(OC)c(OC)c(OC)c2-c2ccc(SC)c(=O)cc21 (stereo not given)	none (no result: D1 agonist, BCR signal inh, D1 PAM, D1 antag)
O=C(Nc1ccc(CN2CCS(=O)(=O)CC2)cc1)c1ccc(C(F)(F)F)cc1	D1 antag -46
Cc1ccccc1NCc1ccc([N+](=O)[O-])s1	D1 antag -32
COc1ccc(CNC(=O)Cc2c(C)c3c(cc(C)c4c(C)coc43)oc2=O)cc1OC	none (no result: DRD3 antagonist, BCR signal inh)
COc1ccc(-c2nc(N3CCN(S(=O)(=O)c4ccc(C)cc4)CC3)c3ccccc3n2)cc1	none (no result: DRD3 antagonist, BCR signal inh, D3 ag)
C(=C\c1ccccc1)/CN1CCN(Cc2ccc3c(c2)OCO3)CC1	DRD3 antagonist -61
CCN1C(=S)N[C@@H](CCc2ccccc2)C(C(=O)OC)=C1C	D1 antag -30.7!
CCCCN1C(=O)/C(=C2/Sc3ccccc3N2C)S/C1=N\c1ncn[nH]1	BCR signal inh inconclusive, D1 antag -54
COCCOCCn1c(/C=C/c2ccccc2)nc2ccccc21	none
CCOC(=O)c1c(NC(=O)c2nc(SC)ncc2Cl)sc(C)c1C	none (no result: DRD3 antagonist, BCR signal inh)
COc1cc([N+](=O)[O-])ccc1NC(=O)Cc1ccc(C)cc1	none (no result: D1 antag)
COc1ccc(-c2coc3c(C(=O)N4CCN(C)CC4)cccc23)c(C)c1	DRD3 antagonist -87 (no result: D1 agonist, BCR signal inh, D1 PAM, D1 antag)
O=C1C(=O)N(C2CCN(C(=O)c3ccccc3F)CC2)CCN1Cc1ccc(F)cc1	none (no result: DRD3 antagonist, BCR signal inh)
COc1cccc(NC(=O)c2ccco2)c1	BCR signal inh inconclusive
N#Cc1c(Cl)nsc1NC(=O)c1ccccc1	D1 agonist 34, BCR signal inh inconclusive, D1 antag -37
CCOc1ccc(-c2noc(CSc3nnc(Cc4ccccc4)n3-c3cccc(C)c3)n2)cc1	D1 agonist 38 (no result: DRD3 antagonist, BCR signal inh)
Nn1c(Cc2ccccc2)nc2ccccc2c1=O	DRD3 antagonist inconclusive (no result: D1 agonist, BCR signal inh, D1 PAM, D1 antag)
COc1cc(OC)cc(C(=O)N2CCN(Cc3ccccc3Br)CC2)c1	BCR signal inh inconclusive
CCCCOc1ccccc1C(=O)Nc1nonc1-c1ccccc1	D3 ag 35 (no result: DRD3 antagonist, BCR signal inh)
Cc1ccc(/C=N/N2CCN(Cc3ccc(C)cc3)CC2)cc1	none
O=C(NCc1ccc(-c2csnn2)cc1)c1cccs1	DRD3 antagonist -50.7
COc1ccc(OC)c(C2C(C(=O)c3sc(C)nc3C)=C(O)C(=O)N2CCN2CCOCC2)c1 (stereo not given)	DRD3 antagonist -56.4
CC(NCc1ccc(S(N)(=O)=O)cc1)C(=O)N1CCc2ccccc21 (stereo not given)	none
O=C(Nc1ncccc1O)c1ccc2c(c1)OCCO2	BCR signal inh inconclusive
COc1ccc(NC(=O)C2(C)CCCN(C(C)C)C2)cc1OC (stereo not given)	none (no result: D1 agonist, BCR signal inh, D1 PAM, D1 antag)
O=C(Nc1ccc(N2CCOCC2)c(Cl)c1)c1ccco1	BCR signal inh inconclusive, D1 antag -34
O=C(CSC1CC(=O)N(CCc2ccccc2)C1=O)Nc1cccc(Cl)c1 (stereo not given)	D1 agonist 33
Cc1cccc(N=C2NC(=O)/C(=C3/C(=O)N(C)c4ccccc43)S2)c1C	DRD3 antagonist -93
COc1cc(-c2ccc3oc(-c4cccc(C)c4)c(C#CC4(O)CCCCC4)c3c2)cc(OC)c1OC	BCR signal inh inconclusive, D3 ag 42 (no result: D1 agonist, D1 PAM, D1 antag)
CC(C)C(=O)Nc1cccc(COc2ccc(CN(Cc3ccccc3)C(=O)OC(C)(C)C)cc2)c1	D3 ag 36 (no result: D1 agonist, BCR signal inh, D1 PAM, D1 antag)
